This passage reports outcome and AC50 results from PubChem BioAssay (EPA / NIEHS).

Records with an inconclusive call do not appear. The source made the active and inactive calls. The calls were made as follows: active = hit-call score of the fitted dose curve at least 0.9, where 1 is the maximum; inconclusive = response in the unintended direction; inactive = score below 0.9.

human Phosphodiesterase 10 (PDE10), PDE10A (gene 10846), sequence (Q9Y233 whole entry, looked up): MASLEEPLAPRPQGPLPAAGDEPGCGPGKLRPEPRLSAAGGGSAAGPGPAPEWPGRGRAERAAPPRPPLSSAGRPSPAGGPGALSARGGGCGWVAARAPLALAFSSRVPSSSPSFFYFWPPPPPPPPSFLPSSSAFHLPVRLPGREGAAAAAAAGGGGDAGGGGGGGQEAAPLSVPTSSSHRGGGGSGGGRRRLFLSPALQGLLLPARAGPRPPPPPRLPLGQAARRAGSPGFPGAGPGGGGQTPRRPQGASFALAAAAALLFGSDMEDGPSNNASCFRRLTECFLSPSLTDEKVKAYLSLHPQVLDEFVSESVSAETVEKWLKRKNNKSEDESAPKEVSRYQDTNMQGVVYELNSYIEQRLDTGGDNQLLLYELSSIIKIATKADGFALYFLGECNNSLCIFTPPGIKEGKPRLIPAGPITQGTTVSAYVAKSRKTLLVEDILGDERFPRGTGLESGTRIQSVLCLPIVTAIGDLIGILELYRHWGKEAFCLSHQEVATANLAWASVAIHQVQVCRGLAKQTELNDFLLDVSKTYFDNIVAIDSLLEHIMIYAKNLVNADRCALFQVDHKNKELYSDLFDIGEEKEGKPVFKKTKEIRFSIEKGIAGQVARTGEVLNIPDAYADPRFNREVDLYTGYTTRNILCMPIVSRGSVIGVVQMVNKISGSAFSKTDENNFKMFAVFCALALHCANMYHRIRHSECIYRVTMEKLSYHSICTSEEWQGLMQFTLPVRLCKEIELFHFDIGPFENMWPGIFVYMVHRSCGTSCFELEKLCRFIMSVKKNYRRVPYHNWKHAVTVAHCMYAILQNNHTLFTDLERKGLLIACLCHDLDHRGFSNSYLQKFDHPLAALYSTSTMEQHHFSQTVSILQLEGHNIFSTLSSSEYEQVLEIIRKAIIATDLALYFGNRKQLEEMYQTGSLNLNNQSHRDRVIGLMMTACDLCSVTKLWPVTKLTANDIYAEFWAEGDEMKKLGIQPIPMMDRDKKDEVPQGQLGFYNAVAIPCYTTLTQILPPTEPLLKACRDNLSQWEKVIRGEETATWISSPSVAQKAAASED

This assay addresses human Phosphodiesterase 10 (PDE10), PDE10A (gene 10846) (UniProt Q9Y233). Nature of the assay: NVS_ENZ_hPDE10: NovaScreen (NVS) Enzymatic Assay for human Phosphodiesterase 10 (PDE10) (AID 2283195). As for the experimental part:
NVS_ENZ_hPDE10 is a biochemical, single-readout assay that uses extracted gene-proteins in a cell-free assay. Measurements were taken 1 hour after chemical dosing in a 384-well plate.NVS_ENZ_hPDE10 is one of one assay component(s) measured or calculated from the NVS_ENZ_hPDE10 assay. It is designed to make measurements of enzyme activity, a form of enzyme reporter, as detected with fluorescence intensity signals by Fluorescence and electrophoretic mobility shift technology.Data from the assay component NVS_ENZ_hPDE10 was analyzed into 1 assay endpoint. This assay endpoint, NVS_ENZ_hPDE10, was analyzed in the positive analysis fitting direction relative to DMSO as the negative control and baseline of activity. Using a type of enzyme reporter, loss-of-signal activity can be used to understand changes in the enzymatic activity as they relate to the gene PDE10A. Furthermore, this assay endpoint can be referred to as a primary readout, because this assay has produced multiple assay endpoints where this one serves a enzymatic activity function. To generalize the intended target to other relatable targets, this assay endpoint is annotated to the esterase intended target family, where the subfamily is phosphodiesterase.
Binding assays used specific radioligands (tritiated, iodinated) with non-radioactive competitive displacement ligands in agonist or antagonist protocols (as indicated) and various reference compounds and inhibitors to titrate specific binding to receptors and transporters. Most enzyme assays (CYPs, kinases, phosphatases, proteases, HDACs) used recombinant protein and specific substrates (fluorescence mostly, some colorimetric and radioactive) and inhibitors, followed by a biochemical separation of substrate and product. All assays for the biochemical HTS were initially run in duplicate at a single concentration (10 uM for CYP450 assays and 25 uM for all others). Assay-chemical combinations meeting a pre-defined threshold (e.g., 30% inhibition and other criteria defined below) were then run in singleton concentration-response format with maximum concentration of 20 uM for CYPs and 50 uM for all others. Each assay was run with positive and negative controls, and concurrent controls on every plate. The follow-up (secondary) screen tested active chemical-pairs in concentration series, as well as a few additional assays not tested in the primary screen, some selected negative inactives, and several cases re-run in the concentration series for confirmatory purposes.
As for `O=Nc1ccc(O)cc1`, the call was inactive.

Take `O=C1CCCC(=O)O1`: the outcome was inactive.

Take `Cc1ccc(C2OC[C@@H]3OC(c4ccc(C)cc4)O[C@H]([C@H](O)CO)[C@@H]3O2)cc1` (stereo partly drawn): the compound was classed as inactive.

For the compound `C=C(C)C(=O)OCC(C)C`, the result was inactive.

As for `Cc1ccc(N)c([N+](=O)[O-])c1`, the AC50 is 25 µM (active).

`CCCCCCCCCCc1ccccc1`: the outcome was inactive.

On to `CCC(C)C=O` (stereo not drawn), for which the AC50 was 16.2 µM (active).

As to `CC1OC1C1CCC2(C)OC2C1` (stereo not drawn), the compound was classed as inactive.

As for `OCCCS`, the result was inactive.

On to `NC(=O)NNC(N)=O`, for which the call was inactive.

On to `CC(C)(C)c1n[nH]c(=O)n(N)c1=O`, for which the compound was classed as inactive.

For the compound `CC(C)(c1cc(Br)c(OCCO)c(Br)c1)c1cc(Br)c(OCCO)c(Br)c1`, the concentration at half-maximal activity (AC50) was 20.2 µM (active).

Turning to `CCOC(=O)[C@H](C)O`, the outcome was inactive.

As for `O=CN1CCCCC1`, the result was inactive.

Regarding `Cn1c(=O)[nH]c2ncn(C)c2c1=O`, the result was inactive.

Regarding `Nc1cccc(C(F)(F)F)c1`, the compound was called inactive.

Regarding `CCCCCCCCCCCCCCCC[N+](C)(C)CC`, the outcome was inactive.

Consider `C=C(C)CCO`, for which the AC50 was 38.2 µM (active).

The term AC50 denotes the concentration at which the activity in the assay is half-maximal.
